# Laboratory results as given in PubChem BioAssay (NCI).
# The panel holds about 83,000 compounds, 20% with a hit somewhere; the sample as a whole holds those more often.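 Each cell line was grown in a 96-well plate and treated with one concentration of compound for 48 hours. Values below 10 were considered active.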 A number with no mark means an inactive call. The source made the active and inactive calls.
# System: MDA-MB-468 breast
# Assay: NCI-60 one-dose screen, 48 h (100 = growth as untreated, 0 = no growth, -100 = all killed)
# Conditions: 10 µM unless noted
row,Structure (SMILES),growth
1,O=C(Oc1ccc(CO[N+](=O)[O-])cc1)c1ccccc1,-67.7% (active)
2,COc1ccc(-n2c(-c3ccccc3)c(-c3ccccc3)c3c(SCC(=O)N/N=C/c4ccc(Cl)cc4)ncnc32)cc1,77.6%
3,COc1ccc(-c2nn(-c3cccc(NC(=O)Nc4cccc(C(F)(F)F)c4)c3)cc2-c2ccncc2)cc1Cl,27.5%
4,Clc1ccc2c(NCCCN3CCOCC3)c3oc4ccccc4c3nc2c1,35.7%
5,CN1CCN(c2ccc3nc(-c4cc(C(C)(C)C)c(O)c(C(C)(C)C)c4)[nH]c3c2)CC1,65.4%
6,CC(C)(C)OC(=O)NC(CSCc1ccccc1)C(=O)ON1C(=O)CCC1=O (configuration not stated),115%
7,c1ccc(-c2nc3sc(C(c4ccccc4)c4ccccc4)nn3c2-c2ccccc2)cc1,96.1%
8,CC(=O)c1cccc(NS(=O)(=O)c2cccc(C(=O)Nc3ccc(Br)cc3)c2)c1,1.14% [25 µM] (active)
9,NC(=O)c1cccc(-n2ccc3cc(NC(=O)Nc4cc(C(F)(F)F)cc(C(F)(F)F)c4)ccc32)n1,40.7%
10,CC(=O)c1cc2c(cc1F)C(C)(C)CCC2(C)C,101%
11,COc1ccc(-n2ncc3c4nc(OC)c(S(=O)(=O)c5ccccc5)cc4ccc32)cc1,51.9%
12,CSc1ccc(Cl)c(C(=O)Nc2sccc2C(N)=O)c1,-7.28% (active)
13,Cc1ccc(C2CC(c3nc(-c4ccc(Cl)cc4)oc3C)=NN2C(=O)c2ccncc2)cc1 (configuration not stated),97.8%
14,C#Cc1nc(C2=C(C)C(=N\O)/C(=N/O)C2)cs1,82.6%
15,O=C(/C=C/c1ccc[nH]1)c1ccc(-n2ccc(C(F)(F)F)n2)c(F)c1,60.4%
16,COc1cccc(-c2nc3sccn3c2-c2ccnc(NCCNS(=O)(=O)c3ccc(C(F)(F)F)cc3)c2)c1,41.7%
17,O=C(CC(O)c1ccncc1)c1ccccc1 (configuration not stated),-50.3% (active)
18,CCOC(=O)c1nn(CC(O)c2ccccc2)c(NC(=O)Nc2cccc(F)c2)c1C (configuration not stated),94.6%
19,CCOC(=O)CSc1c(-c2ccccc2)c2cc(Cl)ccc2[nH]c1=O,98%
20,CCN1CCN(Cc2ccc(NC(=O)Nc3cccc(-n4ccc5c(NC(=O)c6ccccc6)nccc54)c3)cc2C(F)(F)F)CC1,20.2%
21,N#Cc1c2c([nH]c(=O)c1C(N)=O)CCCCC2,109%
22,CN1CCN(CCCNc2nccc(-c3c(-c4ccc(F)c(O)c4)nc4sccn34)n2)S1(=O)=O,92.9%
23,O=C(Nc1ccccc1O)c1ccc(-c2ccc(Cl)cc2Cl)o1,80.8%
24,COc1ccc(/C(=C\c2ccc3c(c2)OCO3)C(=O)Nc2nc3ccccc3s2)cc1,114%
25,CCCCCC(=O)Oc1ccc(/C(=C(\C)c2ccccc2)c2ccc(OCCN(CC)CC)cc2)cc1,61.5%
26,Cc1nn(-c2ccccc2)c2ncnc(N/N=C/c3ccccc3)c12,84.3%
27,CCOC(=O)c1c(C(=O)OCC)c2cc(-c3ccn4c(C(=O)c5ccccc5)c(C(=O)OCC)c(C(=O)OCC)c4c3)ccn2c1C(=O)c1ccccc1,106%
